Compound activity: PubChem BioAssay, National Center for Advancing Translational Sciences (NCATS)
Hits are enriched below; roughly 10% of the tested compounds scored in any of these assays.
3T3 cytotox = NIH 3T3 cell cytotoxicity. NIH 3T3 viability, CellTiter-Glo ATP luminescence, 48-72 h. Potency, µM (highest dose often 96.7 µM), for inactives: at the top dose activity change, negative = cytotoxicity, hits mostly inhibitors. 94,000 tested, 4.3% active; further: nearly all actives have a fitted effect of over 55% in size
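Cytotoxicity was measured by CellTiter-Glo ATP luminescence after 48 or 72 h compound exposure at 37 °C. Mouse NIH 3T3 fibroblasts were seeded at 400 cells/well and dosed by 23 nL pin transfer.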
hNpr1 antagonist = antagonists of human natriuretic peptide receptor Npr1; P16066; Potency, µM (titrated, usually from 46.3 µM), inactives show at the highest dose activity change, negative = inhibition, usual class: inhibitors; 76,000 tested, 1.6% active; HEK293 hNpr1 GloSensor cGMP, ANP-stimulated luminescence; AID 1347048; calls by dose curve; further: nearly all actives have a fitted effect of over 60% in size
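Compound pre-incubated 30 min at room temperature on GloSensor-loaded HEK293 cells stably carrying hNpr1 and the pGS-40F cGMP biosensor. Stimulation uses hNppA at 0.1 nM final; luminescence is taken at baseline and 20 min post-agonist.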
HEK cytotox = HEK 293 cell cytotoxicity; HEK 293 viability, ATP luminescence (CellTiter-Glo), 48-72 h; Potency, µM (series often up to 115 µM), for inactives: at the highest dose activity change, negative = cytotoxicity, actives largely listed as inhibitors; 94,000 tested, 6.6% active; further: nearly all actives have a fitted effect of over 60% in size
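qHTS cytotoxicity; HEK 293, 250 cells/well; compound pinned; 48 or 72 hr, 37 degree Celsius, 5% CO2, 95% humidity; CellTiter-Glo, 10 min RT; luminescence (ATP).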
Luciferase inh = blocks purified firefly luciferase enzyme activity; P08659; purified P. pyralis luciferase, luminescence, biochemical; Potency, µM (top dose mostly 115 µM), most hits filed as inhibitors; 76,000 tested, 2.5% active; AID 1347043; further: nearly all actives have a fitted effect of over 65% in size
Target sequence (P08659 whole entry, looked up): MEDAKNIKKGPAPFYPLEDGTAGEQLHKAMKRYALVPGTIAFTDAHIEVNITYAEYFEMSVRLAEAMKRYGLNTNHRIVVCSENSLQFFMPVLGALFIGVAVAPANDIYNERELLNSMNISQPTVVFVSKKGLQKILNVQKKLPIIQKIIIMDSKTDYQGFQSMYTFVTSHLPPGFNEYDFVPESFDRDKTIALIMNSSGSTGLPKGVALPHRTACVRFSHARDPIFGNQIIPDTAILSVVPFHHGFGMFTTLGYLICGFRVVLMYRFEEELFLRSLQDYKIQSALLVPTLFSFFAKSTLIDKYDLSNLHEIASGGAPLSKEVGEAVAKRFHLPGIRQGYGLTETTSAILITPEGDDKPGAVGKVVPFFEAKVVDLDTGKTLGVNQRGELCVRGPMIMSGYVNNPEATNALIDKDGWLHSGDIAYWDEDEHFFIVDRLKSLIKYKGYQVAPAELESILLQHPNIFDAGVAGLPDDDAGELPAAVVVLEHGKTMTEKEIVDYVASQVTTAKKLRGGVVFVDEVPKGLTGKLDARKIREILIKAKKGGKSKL
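FLuc 10nM, D-luciferin 10uM, ATP 10uM, Mg acetate 10mM, Tris acetate pH 7.5, Tween/BSA; cpd qHTS; enzyme added last; CCD luminescence.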
GPT2 inh = inhibitors of human GPT2 alanine aminotransferase | Recombinant GPT2, coupled pyruvate oxidase/HRP Amplex Red fluorescence | Potency, µM (highest dose often 57.7 µM), for the others: at the highest dose activity change, negative = inhibition, hits mostly inhibitors | 100,000 tested, 0.25% active | AID 1671188; further: nearly all actives have a fitted effect of over 60% in size
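Inhibition is scored from Amplex Red fluorescence generated when pyruvate oxidase and HRP act on pyruvate released by GPT2. Reactions contain 10ng/uL enzyme, 250uM a-KG and 2mM L-alanine and run 30 min at room temperature.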
* marks the source's active call; other numbers are inactive results; ! = a repeat was not active; [ ] = another dose, or the depositor's remark. Unless noted, the call rests on the fitted dose curve; in most records, active means well fitted curve in the direction sought with a large enough effect; inconclusive means small, poorly fitted or top-dose-only effect, or another doubt; inactive means no such curve, though single readings can be large; an effect the other way counts as inactive or inconclusive. On the % scale 0 is the no-effect control and ±100 the full control effect; potency means the concentration at half of the fitted maximal effect.

What do the screens show for `O=C(NN1CCCC1)NS(=O)(=O)c1ccc(Cl)cc1`?
GPT2 inh: -16.8%

Results for Cc1ccccc1CC(=O)Nc1ccc2ncnc(N3CCCCC3)c2c1 ?
3T3 cytotox: inconclusive; hNpr1 antagonist: -6.9%; HEK cytotox: 39.8µM*; Luciferase inh: inactive; GPT2 inh: inactive

What do the screens show for `C[S+](=O)([O-])CCn1ncc2cc(OCC3CCN(c4ncccn4)CC3)ccc21`?
3T3 cytotox: -4.5%[138 µM]; hNpr1 antagonist: inconclusive; HEK cytotox: inconclusive; Luciferase inh: 44.7µM*; GPT2 inh: -7.3%[88.5 µM]

What do the screens show for `Fc1ccccc1CNC[C@H]1Cn2cc(-c3ccccc3)nc2CO1`?
3T3 cytotox: -27.6%[138 µM]; hNpr1 antagonist: 3.4%[70.6 µM]; HEK cytotox: inconclusive; Luciferase inh: 63.1µM*; GPT2 inh: -2.6%[88.5 µM]

How did O=C(CCC1CCCN(S(=O)(=O)c2cccc(F)c2)C1)Nc1ccc(F)cc1 (centres undefined) do in these assays?
3T3 cytotox: inconclusive; HEK cytotox: inconclusive; GPT2 inh: -10.8%

How did CC(C)c1ccccc1OCC(=O)c1ccc2c(c1)N(CC(=O)N1CCCC1)C(=O)CO2 do in these assays?
3T3 cytotox: -5.1%; hNpr1 antagonist: -1.9%; HEK cytotox: 39.8µM*; Luciferase inh: inactive; GPT2 inh: -4.7%

What do the screens show for `O=C(NCCc1ccccc1)c1cn2cc(-c3ccc(F)cc3)sc2n1`?
3T3 cytotox: inconclusive; HEK cytotox: inconclusive; GPT2 inh: inactive

Results for COc1ccccc1-c1ccc(C(=O)N2CCC(C(=O)N3CCC(c4ccccc4)CC3)CC2)cc1 ?
3T3 cytotox: inconclusive; HEK cytotox: inconclusive; GPT2 inh: inactive

What do the screens show for `Cc1ccc(-n2nc(C)c([C@@H]3C=C[C@@H](N)C3)c2C)cc1Cl`?
3T3 cytotox: 28.2µM*; hNpr1 antagonist: 2.5%[70.6 µM]; HEK cytotox: 39.8µM*; Luciferase inh: 70.8µM*; GPT2 inh: inactive

Results for COc1cccc(-c2cnc3n[nH]c(-c4ccccc4)c3n2)c1 ?
3T3 cytotox: 39.8µM*; hNpr1 antagonist: -4.5%[70.6 µM]; HEK cytotox: 56.2µM*; Luciferase inh: inactive; GPT2 inh: inconclusive

How did Cc1ccc(C(=O)N2CCC3(CC2)CC(=O)c2ccc(Cl)cc2O3)cc1 do in these assays?
3T3 cytotox: 35.5µM*; hNpr1 antagonist: inconclusive; HEK cytotox: inconclusive; Luciferase inh: inactive; GPT2 inh: -33.4%

How did CSc1ccc(-c2cccc(CN3CCC(NC(=O)c4ccccc4Cl)CC3)c2)cc1 do in these assays?
3T3 cytotox: inconclusive; HEK cytotox: 39.8µM*

How did CCOc1ccccc1NC(=O)Cn1c(N2CCN(c3ccccc3)CC2)nc(C)cc1=O do in these assays?
3T3 cytotox: 2.6%; hNpr1 antagonist: 0.8%; HEK cytotox: -10.8%; Luciferase inh: inactive; GPT2 inh: 2.5%

What do the screens show for `Cc1cccc(NC(=O)c2cc3c(N4CCSCC4)nc(C)cn3n2)c1`?
3T3 cytotox: inconclusive; hNpr1 antagonist: -4.8%; HEK cytotox: 39.8µM*; Luciferase inh: inactive; GPT2 inh: inactive

Results for N#Cc1ccc(CN2CCC[C@H]2c2nc(-c3ccnc(N4CCOCC4)c3)no2)cc1 ?
3T3 cytotox: -26.4%[138 µM]; hNpr1 antagonist: inconclusive; HEK cytotox: inconclusive; Luciferase inh: inactive; GPT2 inh: inactive

How did COC(=O)[C@@H]1Cc2c([nH]c3ccccc23)[C@H]2C[C@H](NCc3cccs3)C[C@@H](c3ccc(F)cc3)N21 do in these assays?
3T3 cytotox: 22.4µM*; hNpr1 antagonist: 0.5%; HEK cytotox: 28.2µM*; Luciferase inh: inactive; GPT2 inh: -4.5%

How did Cc1noc(C)c1CCC(=O)NC1CCCc2c1[nH]c1ccccc21 (centres undefined) do in these assays?
3T3 cytotox: inconclusive; hNpr1 antagonist: -9.0%; HEK cytotox: inconclusive; Luciferase inh: inactive; GPT2 inh: inactive

How did CCn1ccnc1CN1CCCC(CNC(=O)c2ccc(-c3ccccc3)cc2)C1 (centres undefined) do in these assays?
3T3 cytotox: inconclusive; hNpr1 antagonist: -7.1%; HEK cytotox: inconclusive; Luciferase inh: inactive; GPT2 inh: inactive

Results for O=C(NC1CCC1)c1ccc2c(c1)C1(CCN(CC3CC3)C1)CN2Cc1ccccc1 (centres undefined) ?
3T3 cytotox: inconclusive; hNpr1 antagonist: -13.5%[70.6 µM]; HEK cytotox: 56.2µM*; Luciferase inh: inactive; GPT2 inh: -8.5%[88.5 µM]

Results for COc1ccc(C(=O)NC2CCCN(Cc3ccc(-c4cc(C)cc(C)c4)cc3)C2)cc1 (centres undefined) ?
3T3 cytotox: -12.2%; HEK cytotox: -17.1%; GPT2 inh: 2.6%

What do the screens show for `COc1ccc(CNC(=O)N2CCCC2c2noc(COc3ccc(C)cc3)n2)cc1` (centres undefined)?
3T3 cytotox: inconclusive; hNpr1 antagonist: -18.5%; HEK cytotox: inconclusive; Luciferase inh: inactive; GPT2 inh: inactive

Results for CC1CCC(NC(=O)C2CCN(c3cc(C(F)(F)F)ncn3)CC2)CC1 (centres undefined) ?
3T3 cytotox: inconclusive; hNpr1 antagonist: 2.24µM*; HEK cytotox: inconclusive; Luciferase inh: inconclusive; GPT2 inh: inactive

What do the screens show for `CC(C)c1nccn1CCCNC(=O)c1ccc(N2CCC(CO)CC2)nc1`?
3T3 cytotox: -21.7%; hNpr1 antagonist: -0.2%; HEK cytotox: -7.0%; Luciferase inh: inactive; GPT2 inh: -5.3%

What do the screens show for `Cc1ccc(CC2CCOC3(CCN(C(=O)c4cccs4)CC3)C2)cc1` (centres undefined)?
3T3 cytotox: inconclusive; hNpr1 antagonist: inconclusive; HEK cytotox: 44.7µM*; Luciferase inh: inactive; GPT2 inh: -16.1%

Results for O=C(c1nc(-c2ccc(Cl)cc2)c2ccccn12)N1CCOCC1 ?
3T3 cytotox: inconclusive; hNpr1 antagonist: 5.2%[70.6 µM]; HEK cytotox: 112µM*; Luciferase inh: inactive; GPT2 inh: -5.3%[88.5 µM]

How did COc1cccc(-c2cc3c(=O)n(CCNC(=O)c4nn(C)c5ccccc45)ccn3n2)c1 do in these assays?
3T3 cytotox: inconclusive; hNpr1 antagonist: -21.2%; HEK cytotox: inconclusive; Luciferase inh: inconclusive; GPT2 inh: inactive

How did CN(C)S(=O)(=O)N(C)C1CCc2nn(CC3CC3)c(=O)n2CC1 (centres undefined) do in these assays?
3T3 cytotox: -12.5%; HEK cytotox: -18.1%; GPT2 inh: inactive

What do the screens show for `O[C@@H]1C[C@@H](c2nc(-c3ccc4c(c3)OCO4)no2)N(Cc2ccccc2)C1`?
3T3 cytotox: inconclusive; hNpr1 antagonist: -5.5%[70.6 µM]; HEK cytotox: inconclusive; Luciferase inh: 50.1µM*; GPT2 inh: inactive

What do the screens show for `Cc1ccc(NC(=O)N2CCCC(c3noc(COc4ccccc4)n3)C2)c(C)c1` (centres undefined)?
3T3 cytotox: inconclusive; hNpr1 antagonist: 12.6µM*; HEK cytotox: inconclusive; Luciferase inh: inconclusive; GPT2 inh: inactive

What do the screens show for `CN1c2cc(C(=O)N3CCN(c4ccccc4F)CC3)ccc2C(=O)N2CCCCC21` (centres undefined)?
3T3 cytotox: -15.3%; hNpr1 antagonist: -2.1%; HEK cytotox: inconclusive; Luciferase inh: inactive; GPT2 inh: -5.4%
